# This is one part of a sample in which the strongest signals are shown more often than they occur.
# Key:
# Assay in all cases: glycan array binding signal (z-score within array); higher = stronger binding
# Conditions in all cases: glycan notation: IUPAC condensed, linker removed
# [1] = molecular target: Fuc(a1-2)Gal(b1-3)GalNAc(b1-3)Gal(a1-4)Gal(b1-4)Glc
# In short: (§1)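 The binding signal is a Z-score computed within each array. Data were drawn from 3228 arrays in the Consortium for Functional Glycomics database, restricted to those with a known protein sequence. Scores were averaged over arrays of the same protein sequence at different concentrations or buffers, and over linkers, and negative values can be taken as non-binding.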
# [2] = molecular target: Fuc(a1-2)Gal(b1-3)GlcNAc(b1-2)Man(a1-3)[Fuc(a1-2)Gal(b1-3)GlcNAc(b1-2)Man(a1-6)]Man(b1-4)GlcNAc(b1-4)[Fuc(a1-6)]GlcNAc
# In short: as §1
# [3] = molecular target: Fuc(a1-2)Gal(b1-3)[Fuc(a1-4)]GlcNAc
# In short: as §1
# Fuc(a1-2)Gal6S(b1-4)Glc = molecular target: Fuc(a1-2)Gal6S(b1-4)Glc
# In short: as §1
# Fuc(a1-4)GlcNAc = molecular target: Fuc(a1-4)GlcNAc
# In short: as §1
# Fuc(b1-3)GlcNAc = molecular target: Fuc(b1-3)GlcNAc
# In short: as §1
# [4] = molecular target: Gal(a1-3)Gal(b1-4)GlcNAc(b1-2)Man
# In short: as §1
# [5] = molecular target: Gal(a1-3)Gal(b1-4)GlcNAc(b1-3)GalNAc
# In short: as §1
# [6] = molecular target: Gal(a1-4)Gal(b1-4)GlcNAc(b1-3)Gal(b1-4)Glc
# In short: as §1
# Gal(b1-3)GalNAc(b1-3)Gal = molecular target: Gal(b1-3)GalNAc(b1-3)Gal
# In short: as §1
# [7] = molecular target: Gal(b1-3)GlcNAc(b1-2)Man(a1-3)[Gal(b1-3)GlcNAc(b1-2)Man(a1-6)]Man(b1-4)GlcNAc(b1-4)[Fuc(a1-6)]GlcNAc
# In short: as §1
# [8] = molecular target: Gal(b1-3)[Fuc(a1-4)]GlcNAc(b1-2)Man
# In short: as §1
# [9] = molecular target: Gal(b1-4)GlcNAc(b1-2)Man(a1-3)[Gal(b1-4)GlcNAc(b1-2)Man(a1-6)]Man(b1-4)GlcNAc(b1-4)[Fuc(a1-6)]GlcNAc
# In short: as §1
# [10] = molecular target: Gal(b1-4)GlcNAc(b1-2)Man(a1-3)[Gal(b1-4)GlcNAc(b1-2)Man(a1-6)][Gal(b1-4)GlcNAc(b1-4)]Man(b1-4)GlcNAc(b1-4)[Fuc(a1-6)]GlcNAc
# In short: as §1
# [11] = molecular target: Gal(b1-4)GlcNAc(b1-2)Man(a1-6)Man(b1-4)GlcNAc(b1-4)GlcNAc
# In short: as §1
# [12] = molecular target: Gal(b1-4)GlcNAc(b1-2)[Gal(b1-4)GlcNAc(b1-6)]Man(a1-6)[Gal(b1-4)GlcNAc(b1-2)Man(a1-3)]Man(b1-4)GlcNAc(b1-4)[Fuc(a1-6)]GlcNAc
# In short: as §1
# [13] = molecular target: Gal(b1-4)GlcNAc(b1-3)Gal(b1-3)GalNAc
# In short: as §1
# [14] = molecular target: Gal(b1-4)GlcNAc(b1-3)Gal(b1-4)GlcNAc
# In short: as §1
# [15] = molecular target: Gal(b1-4)GlcNAc(b1-3)Gal(b1-4)GlcNAc(b1-2)Man(a1-3)[Gal(b1-4)GlcNAc(b1-3)Gal(b1-4)GlcNAc(b1-2)Man(a1-6)]Man(b1-4)GlcNAc(b1-4)[Fuc(a1-6)]GlcNAc
# In short: as §1
# [16] = molecular target: Gal(b1-4)GlcNAc(b1-3)Gal(b1-4)GlcNAc(b1-3)Gal(b1-4)GlcNAc(b1-2)Man(a1-3)[Gal(b1-4)GlcNAc(b1-3)Gal(b1-4)GlcNAc(b1-3)Gal(b1-4)GlcNAc(b1-2)Man(a1-6)]Man(b1-4)GlcNAc(b1-4)[Fuc(a1-6)]GlcNAc
# In short: as §1
# [17] = molecular target: Gal(b1-4)GlcNAc(b1-3)Gal(b1-4)GlcNAc(b1-3)Gal(b1-4)GlcNAc(b1-3)Gal(b1-4)GlcNAc(b1-2)Man(a1-3)[Gal(b1-4)GlcNAc(b1-3)Gal(b1-4)GlcNAc(b1-3)Gal(b1-4)GlcNAc(b1-3)Gal(b1-4)GlcNAc(b1-2)Man(a1-6)]Man(b1-4)GlcNAc(b1-4)[Fuc(a1-6)]GlcNAc
# In short: as §1
# [18] = molecular target: Gal(b1-4)GlcNAc(b1-3)Gal(b1-4)GlcNAc(b1-3)Gal(b1-4)GlcNAc(b1-3)Gal(b1-4)GlcNAc(b1-3)Gal(b1-4)GlcNAc(b1-2)Man(a1-3)[Gal(b1-4)GlcNAc(b1-3)Gal(b1-4)GlcNAc(b1-3)Gal(b1-4)GlcNAc(b1-3)Gal(b1-4)GlcNAc(b1-3)Gal(b1-4)GlcNAc(b1-2)Man(a1-6)]Man(b1-4)GlcNAc(b1-4)[Fuc(a1-6)]GlcNAc
# In short: as §1
# [19] = molecular target: Gal(b1-4)GlcNAc(b1-3)Gal(b1-4)GlcNAc(b1-6)[Gal(b1-3)]GalNAc
# In short: as §1
# Gal6S(b1-3)GlcNAc6S = molecular target: Gal6S(b1-3)GlcNAc6S
# In short: as §1
# Gal6S(b1-4)Glc6S = molecular target: Gal6S(b1-4)Glc6S
# In short: as §1
# GalNAc4S6S(b1-4)GlcNAc = molecular target: GalNAc4S6S(b1-4)GlcNAc
# In short: as §1
# [20] = molecular target: GlcNAc(a1-3)Gal(b1-4)GlcNAc
# In short: as §1
# [21] = molecular target: GlcNAc(b1-2)[GlcNAc(b1-6)]Man(a1-6)[GlcNAc(b1-2)Man(a1-3)]Man(b1-4)GlcNAc(b1-4)[Fuc(a1-6)]GlcNAc
# In short: as §1
# [22] = molecular target: GlcNAc(b1-3)Gal(b1-4)GlcNAc(b1-2)Man(a1-3)[GlcNAc(b1-3)Gal(b1-4)GlcNAc(b1-2)Man(a1-6)]Man(b1-4)GlcNAc(b1-4)GlcNAc
# In short: as §1
# [23] = molecular target: GlcNAc(b1-3)Gal(b1-4)GlcNAc(b1-3)Gal(b1-4)GlcNAc(b1-2)Man(a1-3)[GlcNAc(b1-3)Gal(b1-4)GlcNAc(b1-3)Gal(b1-4)GlcNAc(b1-2)Man(a1-6)]Man(b1-4)GlcNAc(b1-4)[Fuc(a1-6)]GlcNAc
# In short: as §1
# Kdn(a2-3)Gal(b1-3)GalNAc = molecular target: Kdn(a2-3)Gal(b1-3)GalNAc
# In short: as §1
# [24] = molecular target: Man(a1-3)[Man(a1-6)]Man(b1-4)GlcNAc(b1-4)[Fuc(a1-6)]GlcNAc
# In short: as §1
# [25] = molecular target: Neu5Ac(a2-3)Gal(b1-3)GlcNAc(b1-2)[Neu5Ac(a2-3)Gal(b1-3)GlcNAc(b1-4)]Man(a1-6)[Neu5Ac(a2-3)Gal(b1-3)GlcNAc(b1-2)Man(a1-3)]Man(b1-4)GlcNAc(b1-4)GlcNAc
# In short: as §1
# [26] = molecular target: Neu5Ac(a2-3)Gal(b1-3)GlcNAc6S
# In short: as §1
# [27] = molecular target: Neu5Ac(a2-3)Gal(b1-4)GlcNAc(b1-2)Man(a1-3)[Neu5Ac(a2-3)Gal(b1-4)GlcNAc(b1-2)Man(a1-6)]Man(b1-4)GlcNAc(b1-4)[Fuc(a1-6)]GlcNAc
# In short: as §1
# [28] = molecular target: Neu5Ac(a2-6)Gal(b1-4)GlcNAc(b1-2)Man(a1-3)[Neu5Ac(a2-3)Gal(b1-4)GlcNAc(b1-2)Man(a1-6)]Man(b1-4)GlcNAc(b1-4)GlcNAc
# In short: as §1
# [29] = molecular target: Neu5Ac(a2-6)Gal(b1-4)GlcNAc(b1-2)Man(a1-3)[Neu5Ac(a2-6)Gal(b1-4)GlcNAc(b1-2)Man(a1-6)]Man(b1-4)GlcNAc(b1-4)[Fuc(a1-6)]GlcNAc
# In short: as §1
# [30] = molecular target: Neu5Ac(a2-6)Gal(b1-4)GlcNAc(b1-6)[Gal(b1-3)GlcNAc(b1-3)]Gal(b1-4)Glc
# In short: as §1
# [31] = molecular target: Neu5Ac(a2-8)Neu5Ac(a2-8)Neu5Ac(a2-3)[GalNAc(b1-4)]Gal(b1-4)Glc
# In short: as §1
# Neu5Ac(b2-6)GalNAc = molecular target: Neu5Ac(b2-6)GalNAc
# In short: as §1
binder,measurement,setting,value
BTL (Bryothamnion triquetrum) (protein) ADPICGSSGYSCTTPAILTPKSPGSFPSGYSKVIVTGVGGSYSVYIHRPDGFKVYKASEGGCASFGSYSGGGNSEVGKYGSGGTVVAVACK,glycan array binding signal (z-score),[1],-0.262
same,glycan array binding signal (z-score),[2],2.75
same,glycan array binding signal (z-score),[3],-0.245
same,glycan array binding signal (z-score),Fuc(a1-2)Gal6S(b1-4)Glc,-0.244
same,glycan array binding signal (z-score),Fuc(a1-4)GlcNAc,-0.199
same,glycan array binding signal (z-score),Fuc(b1-3)GlcNAc,-0.257
same,glycan array binding signal (z-score),[4],-0.311
same,glycan array binding signal (z-score),[5],-0.244
same,glycan array binding signal (z-score),[6],-0.208
same,glycan array binding signal (z-score),Gal(b1-3)GalNAc(b1-3)Gal,-0.22
same,glycan array binding signal (z-score),[7],4.76
same,glycan array binding signal (z-score),[8],-0.111
same,glycan array binding signal (z-score),[9],4.92
same,glycan array binding signal (z-score),[10],0.352
same,glycan array binding signal (z-score),[11],-0.192
same,glycan array binding signal (z-score),[12],6.49
same,glycan array binding signal (z-score),[13],-0.107
same,glycan array binding signal (z-score),[14],-0.27
same,glycan array binding signal (z-score),[15],6.38
same,glycan array binding signal (z-score),[16],5.89
same,glycan array binding signal (z-score),[17],4.48
same,glycan array binding signal (z-score),[18],4.45
same,glycan array binding signal (z-score),[19],-0.128
same,glycan array binding signal (z-score),Gal6S(b1-3)GlcNAc6S,-0.24
same,glycan array binding signal (z-score),Gal6S(b1-4)Glc6S,-0.18
same,glycan array binding signal (z-score),GalNAc4S6S(b1-4)GlcNAc,-0.129
same,glycan array binding signal (z-score),[20],-0.194
same,glycan array binding signal (z-score),[21],4.85
same,glycan array binding signal (z-score),[22],-0.193
same,glycan array binding signal (z-score),[23],4.09
same,glycan array binding signal (z-score),Kdn(a2-3)Gal(b1-3)GalNAc,-0.259
same,glycan array binding signal (z-score),[24],4.2
same,glycan array binding signal (z-score),[25],-0.099
same,glycan array binding signal (z-score),[26],-0.24
same,glycan array binding signal (z-score),[27],5.15
same,glycan array binding signal (z-score),[28],-0.249
same,glycan array binding signal (z-score),[29],8.12
same,glycan array binding signal (z-score),[30],-0.204
same,glycan array binding signal (z-score),[31],-0.289
same,glycan array binding signal (z-score),Neu5Ac(b2-6)GalNAc,-0.274
